Drawing on PubChem BioAssay AID690 (Sanford-Burnham Center for Chemical Genomics, 2007), this text covers inhibition for 99 molecules.

Molecules are shown by their SMILES. About 80 (0.08%) of roughly 96,000 compounds were called active. Only a sample is shown. Entries with a potency or affinity are not part of this list. A number with no mark means an inactive call. The rule behind the calls is not given here.

This assay deals with Alkaline phosphatase, placental type (Homo sapiens) (UniProt P05187). The assay can be described thus: inhibition of human placental alkaline phosphatase – biochemical, luminescence, HTS (AID 690). The settings on record: purified PLAP, luminescent substrate; at 20 µM; hits give high values.
Chain of Alkaline phosphatase, placental type (Homo sapiens) (P05187 whole entry, looked up): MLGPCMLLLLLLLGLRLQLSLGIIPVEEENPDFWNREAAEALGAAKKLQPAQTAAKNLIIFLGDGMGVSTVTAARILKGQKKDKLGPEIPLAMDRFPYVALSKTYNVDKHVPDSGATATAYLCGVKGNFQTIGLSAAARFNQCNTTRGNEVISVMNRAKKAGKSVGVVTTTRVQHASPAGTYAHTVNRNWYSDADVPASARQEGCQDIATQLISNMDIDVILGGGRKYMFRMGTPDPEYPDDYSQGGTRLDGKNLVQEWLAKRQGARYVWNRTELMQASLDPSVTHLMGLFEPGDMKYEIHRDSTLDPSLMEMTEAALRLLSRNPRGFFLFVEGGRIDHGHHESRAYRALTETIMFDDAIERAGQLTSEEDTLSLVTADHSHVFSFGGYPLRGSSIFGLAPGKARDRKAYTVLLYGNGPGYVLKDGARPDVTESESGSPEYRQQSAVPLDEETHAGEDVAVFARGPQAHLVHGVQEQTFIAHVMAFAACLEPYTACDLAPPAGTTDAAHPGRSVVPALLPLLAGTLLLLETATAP
Regarding `Cc1ccc(-c2cc(C(=O)N/N=C\c3cnn(C)c3C)c3ccccc3n2)cc1C`, the inhibition (usually the change of the read-out against control, counted positive when it falls) was -102%.

Take `C=CCn1c(SCC(=O)Nc2ccccc2OC)nnc1-c1ccco1`: the inhibition is 8%.

As for `O=C(C1CC1)N1CCN=C1SCc1cccc(C(F)(F)F)c1`, the inhibition is 3%.

With `CCOCCCNC(=O)C1CCCN1S(=O)(=O)c1ccc(Cl)cc1` (centres undefined), the inhibition was 8.4%.

For the molecule `C#CC(CC)(CC)NC(=O)c1c(C)noc1C`, the inhibition is 4.5%.

For the molecule `O=C(Cc1cccs1)NCc1ccc(F)cc1`, the inhibition was -6%.

Turning to `CN1CCN(c2nc3c(c(=O)n(C)c(=O)n3C)n2CC(=O)C23CC4CC(CC(C4)C2)C3)CC1`, the inhibition is -54.5%.

Regarding `O=C1/C(=C/c2cccs2)SC(=S)N1c1ccccc1`, the inhibition is 12.2%.

Regarding `CCN(CC)c1ccc(N2C(=O)/C(=C/c3cccs3)SC2=S)cc1`, the inhibition is 3.4%.

For `CC(C)N(CCNS(=O)(=O)c1ccc(Cl)cc1)C(C)C`, the inhibition was 9.6%.

As for `O=C(Nc1ccccc1C(F)(F)F)c1ccc(CN2CCC(Cc3ccccc3)CC2)cc1`, the inhibition was -22.3%.

With `Cc1ccc(-c2cc(C(=O)N/N=C/c3c(C)nn(-c4ccccc4)c3C)[nH]n2)cc1`, the inhibition is -2.5%.

For the molecule `Cc1nn(-c2ccccc2)c(C)c1/C=N/NC(=O)c1cc(C(C)(C)C)[nH]n1`, the inhibition was -32%.

`O=c1[nH]c(CSc2nnc(-c3ccncc3)n2Cc2ccco2)nc2ccccc12`: the inhibition was -3.5%.

Regarding `N=c1oc2ccc3ccccc3c2cc1-c1nnc2n1CCCCC2`, the inhibition is -35.4%.

Turning to `O=[N+]([O-])c1ccc(C2CCCC/C2=N/OCc2ccc(F)cc2)c([N+](=O)[O-])c1` (centres undefined), the inhibition is 25.8%.

Consider `CC1CCC/C(=N/Nc2ccc([N+](=O)[O-])cc2[N+](=O)[O-])C1` (centres undefined), for which the inhibition was 21.1%.

For the molecule `CCN(CC)CCCNC(=O)N[C@@H](Cc1ccccc1)C(=O)O`, the inhibition was -2.1%.

On to `CC(=O)c1c(C(C)=O)c(C)n(-c2ccc(O)cc2)c1C`, for which the inhibition was -4.3%.

`COCC(C)NC(=O)NC1(C(F)(F)F)Oc2ccc(Cl)cc2O1` (centres undefined): the inhibition was 34.9%.

With `CCCCNC(=O)NC1(C(F)(F)F)Oc2ccccc2O1`, the inhibition was -12%.

Regarding `O=C(NCc1cccnc1)NC1(C(F)(F)F)Oc2ccccc2O1`, the inhibition was 12.3%.

Consider `CC(NC(=O)NCc1cccnc1)(C(F)(F)F)C(F)(F)F`, for which the inhibition was -6.1%.

Take `Cc1nccn1S(=O)(=O)c1ccc(Br)cc1Br`: the inhibition was -1.1%.

With `OC(CC1CC12c1ccccc1-c1ncccc12)(c1ccccc1)c1ccccc1` (centres undefined), the inhibition was -45%.

`CCCCn1cc(C(=O)c2cc(Br)ccc2O)cc(C#N)c1=O`: the inhibition is -1.5%.

As for `CCCC1CCc2c(c3ccccc3[nH]c2=O)O1` (centres undefined), the inhibition is -5%.

Consider `CC1CCc2c(c3ccccc3[nH]c2=O)O1` (centres undefined), for which the inhibition is 9%.

In the case of `Fc1ccc(CSc2nnc(-c3cnccn3)n2Cc2ccco2)cc1`, the inhibition was 7.7%.

For `CCCCOC(=O)CNc1n[nH]c(=S)[nH]c1=O`, the inhibition was -1.8%.

Regarding `CCCCOC(=O)C(C)Nc1n[nH]c(=O)[nH]c1=O` (centres undefined), the inhibition is 3.9%.

Turning to `CCN1CCN(Cc2nc3c(c(=O)n(C)c(=O)n3C)n2Cc2cccc3ccccc23)CC1`, the inhibition was -34.1%.

As for `Cc1ccccc1CN(c1ccc(C(=O)N2CCc3ccccc3C2)cc1)S(C)(=O)=O`, the inhibition was -40.7%.

As to `O=C(c1cccs1)c1coc2ccc(O)c(CN3CCOCC3)c12`, the inhibition is -1%.

Turning to `Cc1ccc(OCn2c(=O)sc3ccccc32)cc1`, the inhibition is -9%.

As to `O=c1sc2ccccc2n1CCOc1ccccc1`, the inhibition is 33.9%.

Regarding `CCOc1ccc(NC(N)=O)cc1OCC`, the inhibition was 13.6%.

For the molecule `O=P(O)(O)c1ccccc1OCCOCCOc1ccccc1P(=O)(O)O`, the inhibition is 17.4%.

As for `O=P(O)(O)c1ccccc1OCCCCCOc1ccccc1P(=O)(O)O`, the inhibition is 21.2%.

Take `CSC1=C(C#N)C(c2ccccc2C)C(C#N)=C(N)N1` (centres undefined): the inhibition was 17.9%.

In the case of `O=C(NC(Cc1ccc(F)cc1)C(=O)O)c1ccccc1` (centres undefined), the inhibition was -2.2%.

As to `Cc1cc(C)n2nc(SCc3nnc(SCc4ccccc4)s3)nc2n1`, the inhibition was -20.5%.

For the molecule `COC(=O)c1cc(NC(=O)C2COc3ccccc3O2)ccc1Cl` (centres undefined), the inhibition was 28.8%.

For the molecule `Cc1c(NC(=O)C(C)OC(=O)CNC(=O)c2ccccc2)c(=O)n(-c2ccccc2)n1C` (centres undefined), the inhibition is 5.2%.

In the case of `O=C(CSc1n[nH]c(-c2ccncc2)n1)c1ccccc1`, the inhibition was 7.6%.

In the case of `O=C(CSc1n[nH]c(-c2ccccc2)n1)c1ccccc1`, the inhibition is -11.7%.

For `Cc1ccc(C(=O)CSc2nc3ccccc3c(=O)[nH]2)cc1`, the inhibition was -27.5%.

Regarding `CC(C)(C)c1ccc(C(=O)CSc2nc3ccccc3c(=O)[nH]2)cc1`, the inhibition was -9.7%.

Regarding `COc1ccc(Cn2c(CCC(=O)Nc3ccc(CC#N)cc3)nc3cccnc32)cc1`, the inhibition is 11.1%.

As for `O=C(C[n+]1ccc(C(=O)N/N=C/c2ccc(OCc3ccccc3)cc2)cc1)c1ccccc1`, the inhibition was 41.8%.

For the molecule `O=C(C[n+]1ccc(C(=O)N/N=C/c2ccc(O)cc2)cc1)c1ccccc1`, the inhibition was 23.2%.

`CC(=O)NC1C(=O)N=C(SCC(=O)NC(C)c2ccccc2)NC1=O` (centres undefined): the inhibition is -18.8%.

On to `C=CCNS(=O)(=O)CC12CCC(CC1=O)C2(C)C` (centres undefined), for which the inhibition is 4.8%.

Take `CCOC(=O)Cc1csc(NC(=O)NC2(C(F)(F)F)Oc3ccc(Cl)cc3O2)n1` (centres undefined): the inhibition is 30.3%.

Turning to `O=C(NC1(C(F)(F)F)Oc2ccccc2O1)N1CCCC1`, the inhibition is -7.5%.

As to `O=C(Nc1cc(N2CCOCC2)ncn1)c1ccccc1`, the inhibition was 1.3%.

`O=C(Nc1cc(N2CCOCC2)ncn1)Nc1cccc2ccccc12`: the inhibition was 14.5%.

`CC(=O)OC(C)(C)C#CCN1CCCC1`: the inhibition is 24.5%.

In the case of `CC(=O)N1CCN(C(=S)c2ccc([N+](=O)[O-])cc2)CC1`, the inhibition is 12.8%.

Regarding `Cc1[nH]c2ccccc2c1C(=O)/C=C/c1ccccc1`, the inhibition was 10.6%.

In the case of `Cc1[nH]c2ccccc2c1/C=N/n1cnnc1`, the inhibition is 7.5%.

With `Cc1nn(CC(O)Cn2cnc3c2c(=O)n(C)c(=O)n3C)c(C)c1Br` (centres undefined), the inhibition was -1.6%.

Consider `CCOc1cccc(-c2nc(C(N)=O)c3[nH]c(=O)n(-c4cccc(Cl)c4)c3n2)c1O`, for which the inhibition is -27.5%.

Regarding `COc1cccc(OCCNc2cc(N3CCCCC3)ccc2[N+](=O)[O-])c1`, the inhibition is -2.3%.

On to `COc1ccc(OCCNc2cc(Cl)ccc2[N+](=O)[O-])cc1`, for which the inhibition was 4.1%.

Take `CCC(=O)NCCc1nc2cc(NC(=O)c3ccccc3OC)ccc2n1C`: the inhibition was -60.5%.

`CCOC(=O)c1c(C)n(CC(COC(C)=O)OC(C)=O)c2ccc(OC(C)=O)cc12` (centres undefined): the inhibition was -45.7%.

Turning to `CCCCN(CCCC)S(=O)(=O)c1ccc(C(=O)Nc2nnc(CSC)o2)cc1`, the inhibition is -15.3%.

As for `c1ccc([C@H]2CC3C[C@@H](c4ccccc4)N2O3)cc1`, the inhibition is -8.8%.

On to `O=C(NC1CCCCCC1)c1nc2ncccn2n1`, for which the inhibition is 2.9%.

Regarding `CCOc1cc(/C=C2\CCC/C(=C\c3cc(Cl)c(O)c(OCC)c3)C2=O)cc(Cl)c1O`, the inhibition is 26.7%.

Turning to `COc1cc(/C=N/N(C)c2ccccc2)cc(Cl)c1O`, the inhibition was 5.2%.

For `N#CC(/C(=N/S(=O)(=O)c1cccs1)c1ccccc1)c1nc2ccccc2[nH]1` (centres undefined), the inhibition is -67.4%.

In the case of `O=C(Nc1ccc(Br)cc1)c1cnccn1`, the inhibition was -8.2%.

For the molecule `Cc1nc2c(cc(Oc3ccc(S(=O)(=O)N4CCOCC4)cn3)c3ccsc32)s1`, the inhibition was -48.6%.

On to `CN(C)C(C(=O)NC1CCCCC1)c1ccc(Cl)cc1` (centres undefined), for which the inhibition was -18%.

Take `O=C(Nc1ccc2c(c1)OCCO2)C1c2ccccc2C(=O)N2CCc3ccccc3C12` (centres undefined): the inhibition is 14.8%.

For the molecule `Clc1cccc(Cl)c1/C=C/c1nc2ccccc2[nH]1`, the inhibition was 14.1%.

Turning to `Clc1ccc(/C=C/c2nc3ccccc3[nH]2)cc1`, the inhibition was 4.3%.

In the case of `Clc1nc(-c2n[nH]nc2Cl)n[nH]1`, the inhibition was 14.3%.

`CNc1nnc(-c2cc3cc(Cl)ccc3oc2=O)s1`: the inhibition was -24.2%.

Take `Nc1nnc(-c2cc3ccccc3oc2=O)s1`: the inhibition was 3.8%.

As for `CC1(C)Cc2c(sc3nc4n(c(=N)c23)CCC4)CO1`, the inhibition is -9.9%.

On to `CC1(C)Cc2c(sc3nc4n(c(=O)c23)CCC4)CO1`, for which the inhibition is -3.1%.

With `C=CCOC(=O)C1=C(C)NC2(O)c3ccccc3C(=O)C12O` (centres undefined), the inhibition was 10.9%.

Regarding `CCCN1C(=O)NC2(O)C(=O)c3ccccc3C12O` (centres undefined), the inhibition was 0.4%.

As to `CCSc1nc2c(c(=O)n1CC)SC(C)C2` (centres undefined), the inhibition was -16%.

For `Cn1c(=O)c2c(nc(NCCNC(=O)c3ccco3)n2Cc2ccc(Cl)cc2Cl)n(C)c1=O`, the inhibition is 6.4%.

With `CN1/C(=C/C=N/n2cnnc2)C(C)(C)c2ccccc21`, the inhibition is 16.4%.

`CN1/C(=C\C(=O)c2ccco2)C(C)(C)c2ccccc21`: the inhibition is 3.8%.

Consider `C=CCn1c(Cc2csc(N)n2)nnc1SCC(=O)Nc1ccccc1C(F)(F)F`, for which the inhibition was 21.5%.

In the case of `CC(=O)Oc1ccc2c(C)cc(=O)oc2c1`, the inhibition was 24.6%.

Regarding `CC(=O)c1cc2c(C)cc(=O)oc2cc1O`, the inhibition is 15.2%.

For `CCOC(=O)C(C)n1cnc2c(cnn2-c2ccc(Cl)cc2)c1=O` (centres undefined), the inhibition was 1.3%.

In the case of `CCc1nnc(NC(=O)c2ccc(S(=O)(=O)N3CCCCCC3)cc2)s1`, the inhibition was -15.9%.

As for `COc1ccc(C(c2nnnn2C2CCCC2)N2CCC(C(N)=O)CC2)c(OC)c1` (centres undefined), the inhibition was -65.7%.

Consider `Cc1cc([N+](=O)[O-])ccc1NCc1ccccc1`, for which the inhibition was 47.4%.

With `COc1ccc(CNc2cc([N+](=O)[O-])ccc2OC)cc1`, the inhibition was 31.1%.

As to `Cc1cc(-c2nc3ncccc3o2)ccc1NC(=O)CC(C)C`, the inhibition is -19.3%.
